# Screening data: PubChem, Broad Institute
# A selection: hits, their analogues and other compounds. The true share with any hit is near 2.2%.
# Shn3 3UTR inh = reduction of Shn3 3'UTR firefly luciferase signal, primary screen, Schnurri-3 inhibitor project, cell-based, Clone20 osteoblasts, set 2; inhibition, % at 12.5 µM; AID 588674, 2011; Clone20 osteoblast Shn3 3'UTR firefly luciferase, 24 h; 0.52% of 360,000 active;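 active means mean inhibition of at least 75% with every replicate also reaching 75%; inconclusive means mean inhibition at least 75% but some replicate below; inactive means mean inhibition below 75%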;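 further: 0% = median of neutral control wells and 100% = pilot-screen positive control compound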
# LGR2 antag = inhibitors of bursicon-induced LGR2 CRE-luciferase signal, primary screen, cell-based, HEK293, CRE-luciferase reporter, bursicon stimulation; inhibition, % at 9.99 µM; 0.35% of 380,000 active; bursicon-stimulated, 4 h; Drosophila bursicon receptor LGR2 (rickets);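 active means drop in luminescence signal, shown as inhibition above about 50% in the replicate tests, limit read from the data, passing the limit was not always enough; inconclusive means probably only some replicates passing the limit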;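 further: agonist challenge used bursicon conditioned medium at about half maximal strength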
# EWS-Fli inh = EWS/Fli-driven NR0B1 reporter inhibitors, primary screen, A673 cells, NR0B1 luciferase, luminescence, MLPCN library. inhibition, % at 12.6 µM. viability-normalised. 0.67% of 350,000 active. AID 651661, 2012;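 active means mean inhibition of at least 50% after viability correction, with every replicate also passing that limit; inconclusive means mean reaches 50% but only one of two replicates passes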;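 further: firefly luciferase signal divided by Alamar Blue viability fluorescence both relative to DMSO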
# MITF TRPM1 inh = inhibitors of MITF-dependent TRPM1 promoter reporter, primary screen, cell-based, SK-MEL-5, single point, luciferase; 0.83% of 330,000 active; SK-MEL-5 TRPM1 promoter luciferase, 24 h; inhibition, % at 12.5 µM; AID 488899, 2010;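 active means mean inhibition across replicates of 60% or more, whatever share of single replicates reaches that level; inconclusive means some that reach 60%, reason not given; inactive means mean inhibition across replicates below 60%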
# LMP1 NFkB inh = EBV LMP1-driven NF-kappaB luciferase reporter inhibitors, primary screen, cell-based, luminescence, single point; AID 504558, 2011; LMP1-induced NF-kappaB luciferase reporter cells; inhibition, % at 12.5 µM; 0.69% of 350,000 active; in the data active means inhibition above about 41%; inconclusive means no clear call, values can overlap the other calls;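 further: 0% = neutral control wells and 100% = reference inhibitor control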
# PAX8 reporter = inhibitors of PAX8-driven TPO luciferase reporter, primary screen, RMG-I cells, single concentration. inhibition, % at 12.6 µM. SteadyGlo, 24 h. 1.2% of 360,000 active. AID 652154, 2013;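 active means mean replicate inhibition at least 60% with every replicate also reaching 60%; inconclusive means only one of the two criteria is met; inactive means mean below 60% and not all replicates reaching 60%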;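 further: luciferase light reporting Pax8 driven TPO promoter activity; plate controls were median of neutral control wells for no effect and mitoxantrone controls for full effect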
# The depositor's hits bear a star; ? = inconclusive; . = no result shown; ! = not active in a repeat.
SMILES,Shn3 3UTR inh,LGR2 antag,EWS-Fli inh,MITF TRPM1 inh,LMP1 NFkB inh,PAX8 reporter
CCC(=O)N1CCCCN2[C@@H](CO)[C@@H](c3ccc(C#Cc4cccnc4)cc3)[C@@H]2C1,.,2,7,.,.,-26
O=C(CN1CCOCC1)N[C@@H]1CC[C@H](CCNS(=O)(=O)c2ccccc2F)O[C@@H]1CO,.,5,-9,.,.,-2
COC(=O)c1cc(=O)n(Cc2ccc(OC)c(OC)c2)c(=Nc2ccc(F)cc2)s1,17,62*,3,16,10,41
CCC(=O)N(C)C[C@H]1Oc2cc(-c3cccc(OC)c3)ccc2S(=O)(=O)N([C@@H](C)CO)C[C@H]1C,.,0,0,.,.,.
O=C(NCc1ccc2c(c1)OCO2)c1nc(S(=O)(=O)Cc2ccccc2)ncc1Cl,94*,1,.,52,-8,22
Cc1noc(C)c1NC(=O)N(C)C[C@H]1Oc2ccc(NC(=O)Nc3ccc4c(c3)OCO4)cc2CC(=O)N([C@H](C)CO)C[C@H]1C,.,-2,0,.,.,-14
CN(C)c1cc(Nc2ccc(O)cc2)c([N+](=O)[O-])c2nonc12,12,-12,6,-4,-3,-8
C[C@@H]1CN([C@H](C)CO)C(=O)c2cccc(NC(=O)Nc3ccccc3)c2O[C@H]1CN(C)S(=O)(=O)c1ccc(F)cc1,.,-3,16,.,.,-1
COc1ccccc1C(=O)NC(=S)Nc1cccnc1Cl,-19,84*,57*,-38,28,40
CN(C)CCNC(=O)c1cccc2nc3cccc(F)c3nc12,91*,37,56*,77*,-1,7
COc1ccc(C(=O)N2CCN(c3ccc([N+](=O)[O-])c(NCCc4ccc(OC)c(OC)c4)c3)CC2)cc1,75,11,.,79*,33,55
Cc1noc(C)c1NC(=O)N(C)C[C@@H]1Oc2c(NC(=O)c3ccncc3)cccc2C(=O)N([C@@H](C)CO)C[C@H]1C,.,0,3,.,.,.
C[C@H]1CN([C@@H](C)CO)C(=O)c2cccc(N(C)C)c2O[C@@H]1CN(C)Cc1ccc(C(=O)O)cc1,.,-2,1,.,.,-10
Cn1cc(C(C[N+](=O)[O-])c2ccccc2)c2ccccc21 (stereo unspecified),12,1,50,16,-8,37
Cc1ccccc1NC(=O)Cc1nc(COC(=O)c2ccc(NC(N)=O)cc2)cs1,-7,2,5,-3,6,20
COc1ccc(N2C(c3ccsc3)=Cc3cc4c(cc3C2c2c[nH]c3ccccc23)OCO4)cc1 (stereo unspecified),.,-6,11,.,.,73*
C[C@@H]1CN([C@H](C)CO)C(=O)c2c(c3ccccc3n2C)-c2ccccc2CO[C@H]1CN(C)Cc1ccncc1,.,-2,7,.,.,.
CCOc1ccc(-c2ccc(SCC)nn2)cc1,3,59*,-4,-29,-9,1
O=C(N/N=C(\c1ccccc1)c1ccccn1)c1cccc([N+](=O)[O-])c1,92*,.,.,83*,36,.
CO[C@H]1CN(C)C(=O)c2ccc(NS(=O)(=O)c3ccc(C)cc3)cc2OC[C@H](C)N(C(=O)NC(C)C)C[C@@H]1C,.,-13,0,.,.,.
CCOc1ccc(Cl)cc1S(=O)(=O)n1cnc2ccccc21,-1,.,.,21,-9,.
CS(=O)(=O)N1[C@@H]2CNC[C@H]1C2c1ccc(-c2ccccc2)cc1 (stereo partly specified),.,7,-6,.,.,2
C[C@@H]1CCCCO[C@@H](CN(C)Cc2ccc(Cl)c(Cl)c2)[C@@H](C)CN([C@@H](C)CO)C(=O)c2cc(NS(=O)(=O)c3ccccc3)ccc2O1,.,-12,2,.,.,68*
COc1ccc2sc3c(=O)[nH]c4ccccc4c3c2c1,9,49,.,46,88*,.
O=C(C[C@@H]1CC[C@H](NC(=O)NC2CCCCC2)[C@@H](CO)O1)NCc1ccccc1,.,5,1,.,.,-4
SMILES,Shn3 3UTR inh,LGR2 antag,EWS-Fli inh,MITF TRPM1 inh,LMP1 NFkB inh,PAX8 reporter
O=C(COC(=O)c1ccccc1)NCCCCc1ccccc1,15,-16,1,.,-1,-7
O=C(Oc1ccc(NC2=C(Cl)C(=O)c3ccccc3C2=O)cc1)c1ccc([N+](=O)[O-])cc1,6,.,.,82*,19,.
C=CCC[C@@H](Cc1ccc(F)cc1)C(=O)OC[C@@H](Cc1c[nH]c2ccccc12)NC(=O)[C@@H](CC=C)CC(=O)N[C@@H](CO)Cc1ccccc1,12,0,6,7,3,24
CCCc1ccc(C(=O)O/N=C(\N)c2ccccn2)cc1,75,103*,88*,73*,69*,106*
CCCNC(=O)COC(=O)c1ccccc1C(=O)c1ccc(Cl)c([N+](=O)[O-])c1,10,106*,55*,87*,48*,54
NC(=NCCCCCCN=C(N)/N=C(\N)Nc1ccc(Cl)cc1)/N=C(\N)Nc1ccc(Cl)cc1,81,23,6,31,10,98*!
O=C(Nc1ccc(N2CCN(c3ncccc3C(F)(F)F)CC2)nc1)c1cccs1,42,92*,6,17,5,57
CCOC(=O)c1cnn(CCOC(=O)c2cccc(F)c2)c1NC(=O)c1cccc(F)c1,-8,29,-5,4,4,110*
COc1ccc(NC(=O)Nc2ccc3c(c2)[C@H]2C[C@@H](CC(=O)NCc4ccccn4)O[C@@H](CO)[C@H]2O3)cc1,.,-9,-1,.,.,6
OC(COC(c1ccccc1)c1ccccc1)CN1CCOCC1 (stereo unspecified),3,6,15,10,5,1
O=C(Nc1cccc(C2=NCCN2)c1)Nc1cccc(C2=NCCN2)c1,-11,-16,-10,8,0,99*
C[C@H](CO)N1C[C@H](C)[C@@H](CN(C)S(=O)(=O)c2cccc(F)c2)OCc2ccccc2-c2ccccc2C1=O,.,16,1,.,.,11
COc1ccc(NC(=O)c2cccc3c(-c4cnn(C)c4)coc23)cc1,-52,-56,-47,.,.,1
C[C@@H]1CN([C@@H](C)CO)C(=O)c2cc(NC(=O)NC3CCCCC3)ccc2O[C@@H](C)CCCCO[C@@H]1CN(C)C(=O)Nc1ccccc1,.,14,-1,.,.,1
C[C@@H]1CCCCO[C@H](CN(C)C(=O)NC2CCCCC2)[C@H](C)CN([C@H](C)CO)C(=O)c2cc(NC(=O)Nc3ccc(C(F)(F)F)cc3)ccc2O1,.,-9,4,.,.,73*
CC(C)(C)[S@@](=O)N1Cc2cc(C(=O)N3CCCCC3)nc(-c3cccc(-c4ccc(C#N)cc4)c3)c2[C@H]1CCO,.,-2,1,.,.,-3
